# The whole screen tested about 4,100 compounds, of which about 1,600 (39%) were called active. Another 25% or so got no clear call; they are omitted. Some of the results follow. Unmarked numbers belong to inactive results. The call rests on the fitted dose curve; in most records, active means well fitted inhibition curve with a large enough effect; inconclusive means small, poorly fitted or top-dose-only effect; inactive means no such curve, though single readings can be large or run the other way.
# Test: qHTS Validation assay for Inhibitors of Plasmodium falciparum Dd2 growth in vitro; further: nearly all actives have a fitted effect of over 70% in size
# Conditions: P. falciparum Dd2 in RBCs, SYBR Green growth, 72 h; series mostly up to 28.7 µM; activity change, negative = inhibition: at the top concentration
# Method in brief: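 P. falciparum Dd2-infected red blood cells (2.5% hematocrit, 0.3% parasitemia) grown 72 h at 37 °C under 5% O2 with compounds in a titration, 29 uM to 0.5 nM final. Growth read as SYBR Green-1 fluorescence after ~16 h lysis; artesunate 300 nM as positive control.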
# On the % scale 0 is the no-effect control and ±100 the full control effect; potency means the concentration at half of the fitted maximal effect.
Compound,Potency,"activity change, negative = inhibition"
COc1ccc(-n2nc(C(=O)NCCc3ccc(OC)c(OC)c3)c3c4ccccc4n(C)c3c2=O)cc1Cl,2.99 µM (active),
CCOC(=O)c1c(CN(C)C)oc2cc(CN(C)C)c(O)c(CSc3ccccc3)c12,0.596 µM (active),
CCOC(=O)c1c(NC(=O)COc2ccc(F)cc2)sc2c1CCC(C)C2 (centres undefined),,21.2%
Cc1noc([C@@H]2CN(C(=O)c3cccc(C(F)(F)F)c3)C[C@H]2C(N)=O)n1,,17.3%
COc1ccc(-c2cc3ccc(O)c(CN4CCCC(C)C4)c3oc2=O)cc1 (centres undefined),2.37 µM (active),
Cc1ccc(Oc2c(C(F)(F)F)oc3c(CN4CCC(C)CC4)c(O)ccc3c2=O)cc1,1.68 µM (active),
COc1ccc(C(=O)N2CCOCC3(CN(Cc4ccccc4)C3)C2)c(OC)n1,,-10.6% [at 43.1 µM]
O=C(Nc1ccc(Cl)cc1)c1cc2c(-c3ccccc3)nn(-c3ccccc3)c2s1,2.37 µM (active),
COC(=O)c1ccc2nc(C[C@@H]3C[C@@H](C(C)C)[C@H](CNC4CCCCC4)C=C3C)[nH]c2c1,8.41 µM (active),
Cc1nnc([C@@H]2CC(F)(F)CN2C(=O)c2ccoc2C)o1,,33.4%
CCn1cc(C(=O)N2CCN(c3cccc(C)c3)C(C)C2)c(=O)c2cc(S(=O)(=O)N3CCOCC3)ccc21 (centres undefined),,7.89%
CCOC(=O)c1[nH]c(C)c(CCC(=O)N2CCN(c3cc(C)ccc3C)CC2)c1C,1.33 µM (active),
Cc1cccc(C(=O)NC2CCN(c3cnn(C)c(=O)c3)CC2)c1,,35.1%
Cc1cccc(N2CCN(c3cccc(C)c3)C2c2cccnc2)c1,5.96 µM (active),
COc1ccccc1Nc1cnc2ccc(-c3ccc(OC)c(OC)c3)nn12,1.53 µM (active),
Cn1c(CN2CCCCC2)nnc1C1CCCN(C(=O)c2cocn2)C1 (centres undefined),,0%
CN(C)c1cc[n+](CC(=O)c2ccc(Br)cc2)cc1,7.5 µM (active),
COc1ccc(Nc2cc(C)nc(NCc3ccccc3)n2)cc1,13.3 µM (active),
O=C(NNc1nc(-c2ccc(Br)cc2)cs1)c1ccco1,5.31 µM (active),
Cc1ccccc1Nc1cc(C)c2c(O)cccc2n1,5.31 µM (active),
CN1CCN(c2ccc3ncc(Nc4ccccc4-c4ccccc4)n3n2)CC1,0.863 µM (active),
CN(CCn1cc(-c2nccn2C)nn1)S(C)(=O)=O,,39.1%

Compound,Potency,"activity change, negative = inhibition"
C=C(C)COc1ccc(-c2ncnc(C(F)(F)F)c2-c2ccccc2)c(O)c1,2.37 µM (active),
Cc1cccc(C)c1-c1nc(C(=O)NCc2ccc(F)cc2)n2ccccc12,,-24.8%
O=[S+]([O-])(NCC1CN(Cc2ccc(O)cc2)CC12CN(c1ccccc1)C2)c1ccccc1 (centres undefined),6.68 µM (active),
CCOC(=O)Cn1c2c(c(=N)c3c1CCC3)CCC2,,-10.2%
CCCC(=O)NC(c1ccc(C(C)C)cc1)c1ccc2cccnc2c1O (centres undefined),13.3 µM (active),
COCCOCC1(CNC(=O)c2cnccn2)C[C@@H](O)[C@@H](O)C1 (some centres undefined),,54.4% [at 43.1 µM]
CCOc1ccc(-c2cc3c(=O)n(CCNC(=O)c4ccccc4)ccn3n2)cc1,,13.3%
COC(=O)c1ccc(NC(=O)Nc2cccc(F)c2)cc1,,-29.7%
Cc1ccc(Nc2nc3nonc3nc2Nc2cccc(C(F)(F)F)c2)cc1Cl,2.11 µM (active),
OCc1ccc(CN2CCCC(CCc3c(F)cccc3F)C2)o1 (centres undefined),4.22 µM (active),
Cc1nc(-c2c3n(c(=O)n(Cc4ccc(OC(F)(F)F)cc4)c2=O)CCCCC3)no1,,-10.2%
COC[C@@H]1CN(C(=O)c2cc3ccccc3[nH]2)C[C@H]1c1ccncc1,,-20.6%
CCOc1ccc(-c2cc3c(=O)n(CCNC(=O)c4ccc(OC)c(F)c4)ccn3n2)cc1,,-12.6%
Cc1ccc(C)c(N2CCN(CCCNC(=O)c3cnn(-c4cccc(Cl)c4)c3C3CCN(C(=O)OC(C)(C)C)CC3)CC2)c1,8.41 µM (active),
CCOC(=O)C1(Cc2ccc(Cl)cc2)CCN(Cc2ccc(OC)cc2O)CC1,0.188 µM (active),
Cc1ccsc1CN1CC(Oc2ccccc2C(=O)NC2CC2)C1,,-24.7%
Cn1cc(CC(=O)N2CCCc3ncc(C(=O)Nc4cccnc4)cc32)c2ccccc21,,-27.4% [at 43.1 µM]
CCOc1ccc(CN2C(=O)c3ccccc3Sc3ccc(C(=O)N4CCN(C)CC4)cc32)cc1,0.299 µM (active),
CCCCCCc1cc2cc(-c3nnc(-c4ccc(C)cc4)o3)c(=O)oc2cc1O,,75.9%
O=C(NCCc1cccnc1)c1ccc(-c2nnc3ccc(NC(=O)C4CCC4)cn23)cc1,6.68 µM (active),
Nc1nonc1-n1nnc(C(=O)N/N=C/c2ccc(F)cc2)c1-c1ccc2c(c1)OCO2,0.335 µM (active),
CCCCOC(=O)N1CCC(N2CCCC(C(=O)N3CCOCC3)C2)CC1 (centres undefined),,35%

Compound,Potency,"activity change, negative = inhibition"
O=C(Oc1c(CN2CCOCC2)cc(Cl)c2cccnc12)c1ccccc1Br,7.5 µM (active),
COc1ccc(CN2CCCC(N3CCc4ccccc4C3)C2)c(O)c1 (centres undefined),2.99 µM (active),
CC(=O)Nc1ccc(CN2C(=O)OC3(CCN(C(=O)C4CCC4)CC3)C2(C)c2ccccc2)cc1 (centres undefined),,-21.2%
COc1ccc(-c2ncc3c(n2)OCCN(Cc2ccccc2)C3=O)cc1,,-13.6% [at 43.1 µM]
CCN(CCCNC(=O)c1nn(-c2ccc(OC)c(Cl)c2)c(=O)c2c1c1ccccc1n2C)c1cccc(C)c1,15 µM (active),
Cc1noc(C)c1CCC(=O)NC1CCc2nn(CC3CC3)c(=O)n2CC1 (centres undefined),,14.8%
Cc1cc(NC(=O)CSc2nc3c(c(=O)n2Cc2ccccc2)SC(C)C3)no1 (centres undefined),,175%
CC(C)(C)CC(=O)N1CCC(N2C(=O)CCC2C(=O)NCc2ccccc2)CC1 (centres undefined),,12.3%
CCc1noc(-c2cn(C3CCN(C(=O)c4ccc(F)c(F)c4)CC3)nn2)n1,,38.9%
CC(=O)Nc1cccc(-c2cc(C(=O)NCc3c(C)cc(C)[nH]c3=O)c3c(c2)N(C(C)C)CCO3)c1,9.44 µM (active),
CSc1cccc(Nc2nc3c(S(=O)(=O)c4ccccc4)nnn3c3ccc(Cl)cc23)c1,1.88 µM (active),
CCOC(=O)c1c(C)[nH]c(C)c1S(=O)(=O)N1CCCC(C(=O)N2CCN(c3cc(C)ccc3C)CC2)C1 (centres undefined),,-90.8%
CCN1CCN(Cc2ccc(NC(=O)c3ccc(C)c(NC(=O)C(=O)c4c[nH]c5ccccc45)c3)cc2C(F)(F)F)CC1,1.5 µM (active),
C=C(C)COc1ccc(-c2[nH]ncc2Oc2ccccc2OCC)c(O)c1,2.99 µM (active),
CCOc1ccc(CCNC(=O)Nc2ccccc2)cc1OCC,5.31 µM (active),
COc1ccc(NC(=O)O[C@@H]2CC[C@]3(C)C(CC[C@@H](O)[C@H]3CC(=O)NCc3ccccc3OC)[C@]2(C)CO)cc1 (some centres undefined),6.68 µM (active),
CC(Sc1nc2cc([N+](=O)[O-])ccc2n1-c1cccc(C(F)(F)F)c1)C(=O)NC(N)=O (centres undefined),,-0.926%
COc1ccc(C(=O)N2CCN(C(=O)C3CCCCC3)C[C@@H]2C(=O)N[C@H]2CCCNC2=O)cc1,,68.6%
Cc1ccc(NC(=O)N(Cc2ccc3c(c2)OCO3)Cc2cc3cc4c(cc3[nH]c2=O)OCCO4)cc1,6.68 µM (active),
CC(=O)N(C)C1CCCc2ccccc21 (centres undefined),,45.2% [at 57.5 µM]

# Reference: PubChem BioAssay AID1347416 (National Center for Advancing Translational Sciences (NCATS), 2020)
